Screening results deposited in PubChem by National Center for Advancing Translational Sciences (NCATS).
SW480 rereplic: DNA re-replication induction in SW480 cells; SW480 DNA re-replication, Hoechst DNA content imaging, 48 h; Potency, µM (doses to about 46.1 µM), without a hit: at the highest dose re-replication activation, usual class: activators; hit rate 1.8% among 340,000; AID 624297; also: % of control where 0% means no effect; nearly all actives have a fitted effect of over 55% in size
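Image-based read-out: total Hoechst fluorescence of nuclei (405 nm excitation, 500-530 nm emission), with hits raising the fraction of high-intensity nuclei. SW480 colon cells incubated 48 hr with compounds at 37 C.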
KB-3-1 tox: KB-3-1 parental cell cytotoxicity; KB-3-1 viability, CellTiter-Glo ATP luminescence, 72 h; Potency, µM (highest dose often 46.1 µM), actives largely listed as cytotoxic; hit rate 1.4% among 400,000; also: % is scaled to controls: 0 for no effect and ±100 for the full control effect; nearly all actives have a fitted effect of over 60% in size
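Cytotoxicity measured as CellTiter-Glo luminescence after 72 h at 37 C. Compound titrations were pinned onto drug-naive KB-3-1 parental adenocarcinoma cells grown in DMEM with 10% FBS, and normalized data fitted to concentration-response curves.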
MCF10A rerep: inducers of DNA re-replication in MCF 10A breast cells | MCF 10A DNA re-replication, Hoechst nuclear intensity, 48 h | Potency, µM (series often up to 46.1 µM), inactives show at the top dose activity, positive = re-replication, usual class: activators | hit rate 2.9% among 350,000; also: % of control where 0% means no effect; nearly all actives have a fitted effect of over 50% in size
PINK1 expr mod: modulators of PINK1 expression; AID 624263; hit rate 0.2% among 410,000; Potency, µM (titrated, usually from 76.6 µM), without a hit: at the top dose activation (PINK1 increase), hits mostly activators; PINK1 immunofluorescence, high-content cytometry, 24 h; active = well fitted activation curve with a large enough effect; inconclusive = small, poorly fitted or top-dose-only effect; cell line not stated here; also: % of control where 0% means no effect; nearly all actives have a fitted effect of over 65% in size
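Stable cell line, 250 cells/well, 12 h attachment; compounds pinned at 5 concentrations, 24 h; CCCP control. Fixed with nuclear dye, primary antibodies 12 h at 10 degrees C, secondary plus cell stain; laser-scanning cytometer read.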
KB-V1 MDR tox: KB-V1 MDR subline cytotoxicity; KB-V1 MDR cells viability, CellTiter-Glo, 72 h; Potency, µM (doses to about 46.1 µM), actives largely listed as cytotoxic; hit rate 3.4% among 400,000; AID 1347076; also: % is scaled to controls: 0 for no effect and ±100 for the full control effect; nearly all actives have a fitted effect of over 60% in size
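Cytotoxicity toward P-gp-expressing KB-V1 cells was determined as loss of CellTiter-Glo luminescence after 72 h at 37 degrees C. Compounds were tested in quantitative HTS format across a concentration range, with curves fitted to normalized data.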
Numbers without * were called inactive; ! = a repeat was not active; [ ] = another dose, or the depositor's remark. Sampled rows, rich in hits. Any-hit rate of the full collection: about 6.7%. Unless noted, calls follow the shape of the dose curve; as a rule, active = well fitted curve in the direction sought with a large enough effect; inconclusive = small, poorly fitted or top-dose-only effect, or another doubt; inactive = no such curve, though single readings can be large; an effect the other way counts as inactive or inconclusive. Potency is read from the fitted curve at half-maximal effect.

Results for C/C(=N\NC(=O)c1nnn(-c2nonc2N)c1CSc1ccc(C)cc1)c1cccnc1 ?
KB-3-1 tox: inactive; PINK1 expr mod: 1%; KB-V1 MDR tox: inactive

Results for Cn1cccc1C(=O)OCC(=O)Nc1sccc1C#N ?
SW480 rereplic: 0%; KB-3-1 tox: inconclusive; MCF10A rerep: 0%; PINK1 expr mod: 1%; KB-V1 MDR tox: 16µM*

What do the screens show for `Cc1nc2ccc(C(=O)N3CCc4c(cnc(C)c4CNC(=O)/C=C/c4cccs4)C3)cc2nc1C`?
PINK1 expr mod: 0%

What do the screens show for `Cc1ccccc1-c1noc(-c2nnn(-c3ccccc3C)c2N)n1`?
PINK1 expr mod: 0%

Results for O=C(/C=C/c1cccc(Br)c1)N1CCN(c2cccc(C(F)(F)F)c2)CC1 ?
SW480 rereplic: inconclusive; KB-3-1 tox: inactive; MCF10A rerep: inconclusive; PINK1 expr mod: 16%; KB-V1 MDR tox: inconclusive

What do the screens show for `CCOC(=O)c1c(C)c(C(=O)NC2CCCCCC2)c(C)n1C`?
SW480 rereplic: 3%; KB-3-1 tox: inactive; MCF10A rerep: 20%; PINK1 expr mod: 0%[38.3 µM]; KB-V1 MDR tox: 8.2µM*

What do the screens show for `O=C(CCCc1ccccc1)N1CCN(c2ccc([N+](=O)[O-])cc2)CC1`?
SW480 rereplic: -12%; KB-3-1 tox: inactive; MCF10A rerep: 3%; PINK1 expr mod: 7%; KB-V1 MDR tox: 16µM*

What do the screens show for `Cc1ccc(S(=O)(=O)CCC(=O)OCC(=O)c2cc(C)ccc2C)cc1`?
SW480 rereplic: 0%; KB-3-1 tox: inactive; MCF10A rerep: 1%; PINK1 expr mod: 2%; KB-V1 MDR tox: inactive

Results for Cn1c(=O)c2c(nc(NCCc3ccccc3)n2Cc2ccc(F)cc2)n(C)c1=O ?
SW480 rereplic: 7%; KB-3-1 tox: inconclusive; MCF10A rerep: 26%; PINK1 expr mod: -1%; KB-V1 MDR tox: 4.1µM*

What do the screens show for `O=C(Nc1ccc(F)c(Cl)c1)c1cc(C2CCCCN2C(=O)c2ccccc2)on1` (configuration not stated)?
KB-3-1 tox: inactive; PINK1 expr mod: 0%; KB-V1 MDR tox: inactive

What do the screens show for `O=C1NCCN(Cc2ccoc2)C1CC(=O)N(CCO)Cc1ccccc1` (configuration not stated)?
SW480 rereplic: 18µM*; KB-3-1 tox: inactive; MCF10A rerep: -5%; PINK1 expr mod: -1%; KB-V1 MDR tox: inactive

Results for COc1cc(Cl)c(C)cc1NC(=O)CN(C)C1CCS(=O)(=O)C1 (configuration not stated) ?
SW480 rereplic: -11%; KB-3-1 tox: inactive; MCF10A rerep: 2%; PINK1 expr mod: 3%; KB-V1 MDR tox: inconclusive

What do the screens show for `CC(C)CNC(=O)C(=O)NCC1CCCN1S(=O)(=O)c1cccs1` (configuration not stated)?
SW480 rereplic: -2%; KB-3-1 tox: inactive; MCF10A rerep: 2%; PINK1 expr mod: 2%; KB-V1 MDR tox: inactive

Results for COCCn1c(-c2ccc(OC)cc2)cnc1SCC(=O)Nc1ccc(OC)cc1OC ?
SW480 rereplic: 1%; KB-3-1 tox: inactive; MCF10A rerep: -4%; PINK1 expr mod: 3%; KB-V1 MDR tox: inconclusive

What do the screens show for `O=C(COc1ccccc1)Nc1ccc(S(=O)(=O)N2CCCCCC2)cc1`?
SW480 rereplic: 3%; KB-3-1 tox: inactive; MCF10A rerep: 13%; PINK1 expr mod: -4%; KB-V1 MDR tox: 16µM*

What do the screens show for `c1coc(CNc2c3c(nc4ccccc24)CCC3)c1`?
SW480 rereplic: inconclusive; KB-3-1 tox: inconclusive; MCF10A rerep: 18µM*; PINK1 expr mod: -1%; KB-V1 MDR tox: inconclusive

How did Nc1c(C(=O)Nc2ccccc2)c2nc3ccccc3nc2n1-c1ccc(O)cc1 do in these assays?
SW480 rereplic: 7.3µM*; KB-3-1 tox: inactive; MCF10A rerep: 15µM*; PINK1 expr mod: 10%; KB-V1 MDR tox: inactive

What do the screens show for `CCc1ccccc1NC(=O)Cn1nnc(C(=O)NCc2cccs2)c1N`?
SW480 rereplic: 3.3µM*; KB-3-1 tox: 9.2µM*!; MCF10A rerep: inconclusive; PINK1 expr mod: 8%; KB-V1 MDR tox: inactive
